Dicer inh – inhibitors of Dicer pre-microRNA processing, primary screen, biochemical, cat-ELCCA, chemiluminescence | Endoribonuclease Dicer (Homo sapiens), Q9UPY3 | cat-ELCCA pre-miR-21 Dicer processing; hits give high values | z-score at 25 µM | 47,000 compounds, 6% hits; in the data active means z-score above about 3, passing the limit was not always enough;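 further: plate controls were vehicle for no effect and no enzyme for full effect; higher signal means more uncleaved substrate so more Dicer inhibition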
* = called active by the depositor; ! = repeats disagree. This excerpt belongs to a sample that is enriched for hits.

SMILES	Dicer inh
CCN(C(=S)Nc1c(C)cccc1Cl)c1ccccc1	0.1
O=[N+]([O-])/C=C/c1c(-c2ccc3ccccc3c2)[nH]c2ccccc12	1.1
CCC[C@@H]1C[C@@H](C(=O)N[C@@H](C2O[C@H](SC)[C@H](O)[C@@H](O)[C@H]2O)[C@H](C)Cl)N(C)C1 (some centres undefined)	-0.75
Cc1c(Cc2cccc(Cl)c2)c(=O)[nH]c2nc3ccccc3n12	-0.28
O=C(CSC(=S)NNc1ccccc1)c1cccc([N+](=O)[O-])c1	-1.1
COc1ccc(CN=C(C)C2CCOC2=O)cc1 (centres undefined)	-1.5
COCCNC(=O)[C@H](C)NC(=O)c1ccc(Cl)cc1Cl	1.9
Cc1ccc(Sc2c(-c3ccccc3)nc3ccccn23)cc1	1.1
CCC(=O)c1cn(CC(=O)N2CCOCC2)c2ccccc12	-0.16
O=C(O)c1c(N2CCCCC2)ccc([N+](=O)[O-])c1N1CCCCC1	-0.06
O=C1C(=O)N2C(=C1C(=O)N1CCOCC1)c1ccccc1CC21CCCC1	-1.1
Cc1c(C)c(C)c(CSC(N)=Nc2ccc(F)cc2)c(C)c1C	3.3*
O=C(NCc1ccco1)c1cc2n(n1)C(C(F)(F)F)CC(c1ccc(Br)cc1)N2 (centres undefined)	3.5*
CC(C)(C)c1cc(Cl)c(OS(=O)(=O)c2ccc(Cl)cc2)c(Br)c1	-1.3
Cc1ccc(C2C=C(c3ccccc3)Nc3nc(NS(=O)(=O)c4ccc(C)cc4)nn32)cc1 (centres undefined)	4*
CCN(CC)CCn1c(NCc2ccco2)nc2ccccc21	3.8*
CCOC(=O)Nc1ccccc1C(=O)OC	5.4*
CCOC(=O)c1nnn(-c2nonc2N)c1-c1cccs1	-0.05
O=C1c2cccc3c(N4CCOCC4)ccc(c23)C(=O)N1c1cccc(O)c1	0.21
O=C1C2ON(c3ccccc3)C(c3ccccc3O)C2C(=O)N1c1ccc(Cl)cc1 (centres undefined)	-2
CCCCCCc1c(O)nc(SCCN(C)C)[nH]c1=O	0.69
COc1ccc(Br)cc1/C=N/N=C1/C(=O)Nc2ccccc21	-0.95
CCCn1c(=O)cc(N)n(-c2ccc(Cl)cc2)c1=O	5.1*
Cc1nn2c(=O)c(NC(=O)c3ccc(Cl)cc3)cnc2s1	-0.21
CC1(C)Cc2c(sc3ncn4nc(-c5ccncc5)nc4c23)C(C)(C)N1	0.58
SMILES	Dicer inh
CCOC(=O)Cn1cnc2c(cnn2-c2ccccc2)c1=O	-2.2
N#Cc1nc(-c2ccccc2)oc1NCc1ccccc1	6.4*
COCc1cc(C)nc2sc(C(=O)OC)c(N)c12	1
COc1ccc(C(CC(=O)c2cccs2)SCc2ccco2)cc1 (centres undefined)	-2.1
COc1cccc(C2=NN3C(C2)c2cc(Br)ccc2OC3c2cccnc2)c1 (centres undefined)	7.2*
Cc1ccc(NS(=O)(=O)c2ccc(Cl)cc2)c(N)c1	2.8
COC(=O)c1cc([N+](=O)[O-])nn1Cc1ccccc1	1.4
C/C(=N\NC(N)=S)c1ccc(Br)cc1	-0.71
NNC(=S)N/N=C/c1ccccc1[N+](=O)[O-]	-0.3
Cc1ccc(C2Nc3ccc(C(=O)c4ccccc4)cc3NC3=C2C(=O)CC(C)(C)C3)o1 (centres undefined)	-0.92
CC1(C)Cc2c(c(N3CCOCC3)nc3sc(C(=O)N4CCCCC4)c(N)c23)CO1	-1.9
COc1ccc(Nc2nc(Nc3ccc(OC)cc3)nc(Sc3nncn3C)n2)cc1	-0.47
CCc1ccc(NS(C)(=O)=O)cc1	1.2
COc1cccc(C2c3c(oc4ccc(F)cc4c3=O)C(=O)N2Cc2ccc3c(c2)OCO3)c1 (centres undefined)	1.1
COc1ccc(C(=O)N=C(N)COc2ccccc2Cl)cc1	-0.3
Cc1ccc(CS(=O)(=O)c2ccc(C(F)(F)F)cn2)cc1	0.04
COC(=O)COc1ccc(C2C(C(=O)OC)=C(C)NC3=C2C(=O)c2ccccc23)cc1OC (centres undefined)	-2.1
COc1c(Cl)cc(Cl)cc1-c1cn2ccccc2n1	-0.51
O=C(C1=NOC2(C(=O)c3ccccc3C2=O)C1c1ccccc1)c1ccccc1 (centres undefined)	3.9*
CS(=O)(=O)NCCSc1cc(C(F)(F)F)nc2ccccc12	-1.2
CCOc1ccc2c(c1)C(=O)C(c1cc(=O)c3ccccc3[nH]1)C2=O (centres undefined)	6.1*
Cc1ccc(S(=O)(=O)N(C)c2c(C)ccc(S(=O)(=O)N3CCCC3)c2C)cc1	2.9
c1ccc(-n2cnc3cc(NCc4ccco4)ccc32)cc1	4.7*
CCN(CC)Cc1c(O)ccc2c(=O)c(-c3ccc(OC)c(OC)c3)c(C(F)(F)F)oc12	0.68
COc1ccc(CNCc2cc(OC)ccc2OC)cc1	1.3
N/C(=N\NC(=O)Nc1ccc(Cl)cc1)c1ccccn1	6.6
Nc1ccc(-c2nc3ccc(N)cc3o2)cc1	-0.21
N#CC1CN(Cc2ccccc2)CN(Cc2ccccc2)C1	0.58
CC(C)CCSc1nnc2[nH]c(=O)cc(N)n12	3.4*
Cc1cc(C)c2c(n1)sc1c(=O)n(-c3cccc(Cl)c3)c(=O)[nH]c12	-0.04

From PubChem
